Measurements: PubChem BioAssay
Active and inactive are the calls of the source.

Key:
[1] = tested on: wheat germ agglutinin (Triticum aestivum), Alexa647-labelled; assay: Alexa647-WGA lectin binding to printed small molecules – biochemical, small-molecule microarray, 635/667 nm fluorescence, artefact control for SMM control-protein annotation, profiling panel (AID 1140); details: WGA-A647 binding, 635 nm fluorescence, higher = more signal;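 also: score merges 667 nm feature emission with signal to noise over triplicate slides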
[2] = molecular target: Luciferin 4-monooxygenase (Photinus pyralis) (UniProt P08659); assay: inhibition of purified Photinus pyralis luciferase – biochemical, luminescence, purified enzyme, 2006 set, primary screen (AID 1141); details: purified firefly luciferase, SteadyGlo luminescence, 30 min; higher = more signal, called active from +8 up or from −8 down;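 also: cell-free assay with purified firefly luciferase at 100 ng per well in PBS; test concentration not given here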
Luciferin 4-monooxygenase (Photinus pyralis), sequence (P08659 whole entry, looked up): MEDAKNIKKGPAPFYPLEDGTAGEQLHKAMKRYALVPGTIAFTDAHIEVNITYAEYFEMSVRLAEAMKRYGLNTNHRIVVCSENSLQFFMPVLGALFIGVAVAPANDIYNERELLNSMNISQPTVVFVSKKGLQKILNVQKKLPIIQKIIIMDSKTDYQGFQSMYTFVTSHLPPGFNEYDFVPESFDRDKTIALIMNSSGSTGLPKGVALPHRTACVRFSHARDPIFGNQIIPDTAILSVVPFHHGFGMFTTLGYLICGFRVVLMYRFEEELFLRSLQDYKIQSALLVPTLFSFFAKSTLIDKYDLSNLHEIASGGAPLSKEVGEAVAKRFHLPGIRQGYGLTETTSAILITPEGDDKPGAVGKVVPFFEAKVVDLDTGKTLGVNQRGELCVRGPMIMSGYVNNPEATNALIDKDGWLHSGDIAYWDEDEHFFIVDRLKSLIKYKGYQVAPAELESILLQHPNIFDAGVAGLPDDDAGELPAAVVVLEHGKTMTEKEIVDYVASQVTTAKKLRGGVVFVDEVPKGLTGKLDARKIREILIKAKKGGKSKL

[3] = tested on: Wnt5a (protein binding on small-molecule microarray); assay: small molecules binding Wnt5a protein – biophysical, small-molecule microarray, 635/667 nm fluorescence, primary screen (AID 1142); details: 635 nm fluorescence, higher = more signal;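 also: fluorescence read at 667 nm with signal to noise per printed feature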
[4] = ATP-based viability of Huh7 replicon cells – cell-based, CellTiter-Glo luminescence, basal, 48 h, cytotoxicity control for HCV replication inhibitor project, primary screen (AID 1143); details: higher = more signal, called active from +8 up or from −8 down;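 also: Huh7 hepatoma cells carrying a hepatitis C replication reporter with no stimulus; test concentration not given here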
[5] = basal CRE-LacZ reporter activity in PC12 – cell-based, unstimulated, primary screen (AID 1145); details: no forskolin, luminescence, 4.5 h, higher = more signal, called active from +8 up or from −8 down
[6] = forskolin-driven CRE-LacZ activity in PC12 – cell-based, CRE-LacZ reporter, forskolin-stimulated, primary screen (AID 1146); details: luminescence, 4.5 h, higher = more signal, called active from +8 up or from −8 down;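 also: PC12 cells with 6xCRE LacZ reporter stimulated by forskolin 10 µM; beta-galactosidase reporter signal reflecting CREB driven transcription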
[7] = molecular target: Streptavidin (Streptomyces avidinii) (UniProt P22629); assay: compounds binding control protein streptavidin – biophysical, small-molecule microarray, 635/667 nm fluorescence, artefact control for SMM compound annotation, primary screen (AID 1147); details: higher = more signal;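 also: signal reflects streptavidin binding to arrayed compounds as a control protein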
Streptavidin (Streptomyces avidinii), sequence (P22629 whole entry, looked up): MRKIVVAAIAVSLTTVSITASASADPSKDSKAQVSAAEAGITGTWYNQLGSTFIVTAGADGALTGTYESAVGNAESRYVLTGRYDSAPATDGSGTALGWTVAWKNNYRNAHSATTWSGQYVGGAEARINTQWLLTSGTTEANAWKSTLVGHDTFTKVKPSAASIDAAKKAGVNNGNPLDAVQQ

[8] = probe aInhba binding on compound microarray – biochemical, small-molecule microarray, 635/667 nm fluorescence, primary screen (AID 1148); details: higher = more signal;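 also: score merges 667nm spot fluorescence with signal-to-noise for antibody binding to printed compounds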
Torsin-1A (Homo sapiens) [9] = molecular target: Torsin-1A (Homo sapiens) (UniProt O14656); assay: TOR1A wild-type binding on microarray – cell lysate, small-molecule microarray, lysate, 635/667 nm, primary screen (AID 1149); details: COS7 hTOR1A-WT lysate, 635 nm fluorescence, higher = more signal
Torsin-1A (Homo sapiens), sequence (O14656 whole entry, looked up): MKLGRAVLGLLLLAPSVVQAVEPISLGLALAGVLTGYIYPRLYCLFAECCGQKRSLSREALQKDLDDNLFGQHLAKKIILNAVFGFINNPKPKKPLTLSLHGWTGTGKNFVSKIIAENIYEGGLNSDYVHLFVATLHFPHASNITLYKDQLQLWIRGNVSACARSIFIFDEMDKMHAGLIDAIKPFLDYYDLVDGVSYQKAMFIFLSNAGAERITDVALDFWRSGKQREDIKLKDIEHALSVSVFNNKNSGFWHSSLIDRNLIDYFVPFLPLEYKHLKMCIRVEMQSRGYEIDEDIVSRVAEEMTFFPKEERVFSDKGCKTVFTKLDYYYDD

Torsin-1A (Homo sapiens) [10] = molecular target: Torsin-1A (Homo sapiens) (UniProt O14656); assay: torsin A mutant lysate binding on microarrays – cell lysate, small-molecule microarray, COS7 lysate, 635/667 nm fluorescence, primary screen (AID 1150); details: COS7 hTOR1A mutant lysate, 635 nm fluorescence, higher = more signal;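 also: score pools 667 nm emission and signal to noise measuring lysate protein binding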
[11] = tested on: Sonic hedgehog protein (Shh); assay: Sonic hedgehog microarray binding compounds – biochemical, small-molecule microarray, 635/667 nm fluorescence, primary screen (AID 1151); details: 635 nm fluorescence, higher = more signal;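 also: Shh protein binding to compounds spotted on small-molecule microarray slides; score combines spot fluorescence intensity with signal-to-noise across triplicate slides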
[12] = optical density shifts of acrAB sulA E. coli – strain DRC41, OD650, 48 h, E. coli filamentation inducer project, primary screen (AID 1152); details: higher = more signal, called active from +8 up or from −8 down;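 also: E. coli MC1000 strain DRC41 lacking acrAB efflux pump and sulA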
[13] = probe aLefty1 binding on compound microarray – biochemical, small-molecule microarray, 635/667 nm fluorescence, primary screen (AID 1153); details: higher = more signal;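 also: score merges spot fluorescence with signal-to-noise ratio from the scanned slide images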
[14] = plasmodial surface anion channel blockers, osmotic lysis – cell-based, P. falciparum Indochina, OD700, 1 h, primary screen (AID 1154); details: P. falciparum Indochina infected RBC osmotic lysis, higher = more signal, called active from +8 up or from −8 down
[15] = plasmodial surface anion channel blockers, osmotic lysis – cell-based, P. falciparum Indochina, OD700, 2 h, primary screen (AID 1155);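 also: lysis reports solute entry through the parasite surface anion channel PSAC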; details: P. falciparum Indochina infected erythrocytes, higher = more signal, called active from +8 up or from −8 down
[16] = changes in parasitized red cell lysis, either direction – P. falciparum Indochina, OD700, 3 h, PSAC antagonist project, primary screen (AID 1156); details: P. falciparum-infected erythrocytes, osmotic lysis, higher = more signal, called active from +8 up or from −8 down
[17] = plasmodial surface anion channel blockers, osmotic lysis – cell-based, P. falciparum Indochina, OD700, 18 h, primary screen (AID 1157); details: P. falciparum Indochina infected erythrocytes, osmotic lysis OD700, 18 h; higher = more signal, called active from +8 up or from −8 down
[18] = S6 kinase pathway phospho-S6 level changes – cell-based, A549, cytoblot, luminescence, serum-stimulated, primary screen (AID 1158); details: 5 h, higher = more signal;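 also: serum-stimulated A549 lung adenocarcinoma cells; signal is phosphorylated S6 detected by cytoblot immunostaining with HRP secondary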
[19] = molecular target: NADPH oxidase 2 (Homo sapiens) (UniProt P04839); assay: compounds shifting NOX2 Amplex Red fluorescence – cell-based, HEK293-NOX2, PMA-stimulated, NOX inhibitor project, primary screen (AID 1159); details: 45 min, higher = more signal, called active from +8 up or from −8 down; also: test concentration not given here
NADPH oxidase 2 (Homo sapiens), sequence (P04839 whole entry, looked up): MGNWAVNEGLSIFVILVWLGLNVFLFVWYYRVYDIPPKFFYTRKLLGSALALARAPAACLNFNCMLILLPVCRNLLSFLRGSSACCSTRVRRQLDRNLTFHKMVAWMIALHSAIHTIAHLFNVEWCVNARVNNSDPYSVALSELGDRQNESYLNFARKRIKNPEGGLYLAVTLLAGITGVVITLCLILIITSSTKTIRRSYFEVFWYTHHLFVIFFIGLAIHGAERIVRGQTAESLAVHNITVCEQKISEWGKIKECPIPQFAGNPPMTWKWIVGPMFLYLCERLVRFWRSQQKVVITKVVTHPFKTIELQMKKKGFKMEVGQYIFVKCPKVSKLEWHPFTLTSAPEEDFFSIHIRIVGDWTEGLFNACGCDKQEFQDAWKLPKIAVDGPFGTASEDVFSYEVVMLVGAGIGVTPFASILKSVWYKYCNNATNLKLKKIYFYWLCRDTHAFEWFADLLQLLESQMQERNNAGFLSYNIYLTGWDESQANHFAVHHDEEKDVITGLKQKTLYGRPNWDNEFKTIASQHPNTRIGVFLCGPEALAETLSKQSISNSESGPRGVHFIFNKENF

[20] = molecular target: NADPH oxidase 4 (Homo sapiens) (UniProt Q9NPH5); assay: compounds shifting NOX4 Amplex Red fluorescence – cell-based, HEK293-NOX4, tetracycline-induced, NOX inhibitor project, primary screen (AID 1160); details: HEK293-NOX4, Amplex Red H2O2 fluorescence, 45 min; higher = more signal, called active from +8 up or from −8 down
NADPH oxidase 4 (Homo sapiens), sequence (Q9NPH5 whole entry, looked up): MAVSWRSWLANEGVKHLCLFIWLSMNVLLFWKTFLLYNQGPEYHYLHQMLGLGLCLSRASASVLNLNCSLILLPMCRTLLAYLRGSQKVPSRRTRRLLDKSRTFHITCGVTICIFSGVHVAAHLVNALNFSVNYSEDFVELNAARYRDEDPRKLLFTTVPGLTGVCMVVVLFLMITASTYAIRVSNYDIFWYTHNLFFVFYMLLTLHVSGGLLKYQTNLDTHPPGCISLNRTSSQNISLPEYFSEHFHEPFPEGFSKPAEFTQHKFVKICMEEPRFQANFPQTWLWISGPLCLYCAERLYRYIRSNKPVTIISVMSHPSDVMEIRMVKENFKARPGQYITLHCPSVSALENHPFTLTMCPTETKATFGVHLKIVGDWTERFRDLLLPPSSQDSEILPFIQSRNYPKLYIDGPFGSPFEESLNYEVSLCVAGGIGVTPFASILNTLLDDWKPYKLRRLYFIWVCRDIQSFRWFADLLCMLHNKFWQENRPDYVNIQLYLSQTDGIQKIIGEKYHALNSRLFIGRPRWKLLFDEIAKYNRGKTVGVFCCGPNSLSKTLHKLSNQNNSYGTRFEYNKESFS

| SMILES | composite z-score [1] | z-score [2] | composite z-score [3] | z-score [4] | z-score [5] | z-score [6] | composite z-score [7] | composite z-score [8] | composite z-score (Torsin-1A (Homo sapiens) [9]) | composite z-score (Torsin-1A (Homo sapiens) [10]) | composite z-score [11] | z-score [12] | composite z-score [13] | z-score [14] | z-score [15] | z-score [16] | z-score [17] | z-score [18] | z-score [19] | z-score [20] |
| --- | --- | --- | --- | --- | --- | --- | --- | --- | --- | --- | --- | --- | --- | --- | --- | --- | --- | --- | --- | --- |
| COc1ccc([Si](C)(C)[C@H]2[C@H](CC(=O)N(CCO)Cc3ccccc3)O[C@@]3(C(=O)N(Cc4ccc(N5CCOC5=O)cc4)c4ccccc43)[C@@H]2C)cc1 | 0.455 | -1.39 (inactive) | -0.0226 | -2.42 (inactive) | 1.05 (inactive) | -0.871 (inactive) | 0.295 | 0.0111 | 0.442 | 0.0957 | 1.73 | 1.22 (inactive) | -0.123 | 25.1 (active) | 14.5 (active) | -0.084 (inactive) | 2.17 (inactive) | -0.141 | 0.815 (inactive) | -0.23 (inactive) |
| C=C(/C(=C/C[C@H](OC(C)=O)c1cccc(OCCO)c1)c1cc(C(=O)OC)ccc1OC)C(C)C | -0.907 | -1.84 (inactive) | -0.0431 | -0.802 (inactive) | 11.7 (active) | -1.02 (inactive) | -0.948 | -0.128 | -0.0282 | -0.193 | 0.237 | 1.81 (inactive) | -0.191 | 6.36 (inactive) | 1.29 (inactive) | 2.46 (inactive) | 0.576 (inactive) | -0.228 | 2.19 (inactive) | 1.84 (inactive) |
| O=C1N(CCS(=O)(=O)c2ccccc2)Cc2ccccc2[C@@H]2OC(c3ccc(OCCCO)cc3)=N[C@]12Cc1ccccc1 | 1.23 | -2.12 (inactive) | 1.14 | -3.69 (inactive) | 0.927 (inactive) | -1.09 (inactive) | 1.66 | 0.243 | 0.612 | 0.29 | 1.96 | 0.218 (inactive) | 0.327 | 27.7 (active) | 18.5 (active) | 3.32 (inactive) | 2.53 (inactive) | 0.503 | -3.23 (inactive) | -0.195 (inactive) |
| Cc1ccc(S[C@]2(C(=O)NC3CC3)CC(=O)N(Cc3ccccc3C(F)(F)F)[C@@H]2c2ccc(CO)cc2I)cc1 | 0.74 | -1.15 (inactive) | 0.132 | -2.54 (inactive) | -0.114 (inactive) | -0.479 (inactive) | -0.297 | -0.0523 | -0.0139 | 0.231 | 0.385 | 2.31 (inactive) | 0.309 | 5.75 (inactive) | -0.15 (inactive) | 0.693 (inactive) | -1.31 (inactive) | 1.8 | 1.42 (inactive) | -2.36 (inactive) |
| Cc1ccc(S[C@]2(C(=O)NCC(C)C)CC(=O)N(C(C)C)[C@@H]2c2ccc(CO)cc2)cc1 | -1.76 | -0.204 (inactive) | 0.114 | -4.95 (inactive) | 0.182 (inactive) | -0.838 (inactive) | -1.13 | 0.0464 | 0.234 | 0.0167 | -0.305 | 2.67 (inactive) | -0.191 | 1.73 (inactive) | -0.147 (inactive) | -0.651 (inactive) | -1.54 (inactive) | 3.27 | 0.827 (inactive) | -0.881 (inactive) |
| NC(=O)NCC#Cc1ccc2c(c1)[C@]1(C(=O)N2)[C@H](c2ccc(OCCO)cc2)N2[C@H](c3ccccc3)[C@H](c3ccccc3)OC(=O)[C@H]2[C@@H]1C(=O)Nc1nc2ccccc2s1 | 0.244 | -2.15 (inactive) | 0.151 | -0.0246 (inactive) | -0.0246 (inactive) | 0.625 (inactive) | 0.453 | 0.0253 | -0.033 | 0.254 | 0.0186 | 2 (inactive) | 0.122 | 2.5 (inactive) | 2.06 (inactive) | 1.53 (inactive) | 1.33 (inactive) | -0.199 | 1.43 (inactive) | 0.57 (inactive) |
| COCCOC(=O)N1C(=O)[C@@]2(c3cc(C#CCCO)ccc31)[C@H](c1ccccc1OCCO)N1[C@H](c3ccccc3)[C@H](c3ccccc3)OC(=O)[C@H]1[C@@H]2C(=O)NC[C@H](O)c1ccccc1 | 1.01 | -1.74 (inactive) | 0.142 | -4.1 (inactive) | 1.42 (inactive) | -1.44 (inactive) | 0.506 | 0.209 | 1.94 | 0.552 | 1.56 | 2.96 (inactive) | -0.0222 | 3.88 (inactive) | 0.965 (inactive) | 0.673 (inactive) | 0.442 (inactive) | 2.31 | 1.59 (inactive) | 1.52 (inactive) |
| C=C[C@H](OC)[C@@H](OC(=O)Nc1ccc(OC)cc1)c1ccc(OC)c(O)c1 | -2.18 | -1.67 (inactive) | -0.307 | -0.088 (inactive) | 2.03 (inactive) | -1.53 (inactive) | -1.38 | -0.348 | -0.86 | -0.657 | 0.149 | 2.02 (inactive) | -0.0984 | 1.27 (inactive) | -1.23 (inactive) | -1.84 (inactive) | -1.83 (inactive) | -0.443 | -2.28 (inactive) | -1.92 (inactive) |
